The text below walks through data of PubChem BioAssay (EPA / NIEHS).

Assay [1] is described as follows: CCTE_Deisenroth_5AR_NBTE_acceptor: CCTE's 5alpha-reductase NanoBRET Target Engagement Assay - Autofluorescence Screen, Deisenroth Lab (AID 2284321; active = hit-call score of the fitted dose curve at least 0.9, where 1 is the maximum; inactive = score below 0.9;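 also: compound fluorescence in the acceptor channel under 460 nm excitation flags autofluorescence artifacts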). The note with it: actives raise or lower the signal. The gist of the method: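 Chemicals diluted to a nominal 100 uM in DMSO were scanned at 460 nm excitation. Samples were read in three independent runs (n=3). Gain or loss of acceptor signal was fitted relative to DMSO.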
(In general: In BRET a luciferase serves as donor, and the signal depends on an acceptor being close.)

Assay [2] deals with SRD5A2 (gene 6716). Briefly: CCTE_Deisenroth_5AR_NBTE_ratio: CCTE's 5alpha-reductase NanoBRET Target Engagement Assay - Ratio, Deisenroth Lab (AID 2284322; active = hit-call score of the fitted dose curve at least 0.9, where 1 is the maximum; inactive = score below 0.9). Conditions: actives raise or lower the signal. A digest of the protocol: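 HEK293T cells transiently expressing an SRD5A2-NanoLuc fusion (20 h post-transfection) were exposed to test chemical (10 nM - 29.9 uM, 8 points) for 3 h, then testosterone tracer for a further 2 h. Acceptor/donor BRET ratio was fitted bidirectionally against DMSO baseline.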

The nature of assay [3]: TAMU_PeakParms_SingleDonor1434_Asystole: Texas A&M University (TAMU) 1.5-hr Human Induced Pluripotent Stem Cell (iPSC)-derived Cardiomyocytes Calcium (Ca+2) Flux Assay for Cardiotoxicity: Asystole (quiescence of beating) (AID 2284328). The gist of the method: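 Human iPSC-derived cardiomyocytes (donor 1434) were exposed to 0.2, 1, 10 and 100 uM compound in 0.5% DMSO for 90 min at 37C. Ca2+-dye fluorescence gave average peak frequency; POD is EC95, a 95% beat-rate drop versus DMSO.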

Assay [4] relates to SERPINA7 (gene 6906). The experiment in a line: CCTE_GLTED_hTBG: CCTE's human Thyroxine-binding Globulin (TBG) Inhibition Assay, Great Lakes Toxicology and Ecology Division (GLTED) Lab (AID 2284343).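 Also: active chemicals lower fluorescence versus DMSO baseline by displacing probe.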 The gist of the method: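 Cell-free displacement of the fluorescent probe ANSA from human thyroxine-binding globulin after 2 h exposure. Read-out at ex 380/em 475 nm; DMSO baseline.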

Assay [5] can be described thus: IUF_NPC1_cytotoxicity_72hr: Cytotoxicity Assessment at 72 hours in the Leibniz Research Institute for Environmental Medicine (IUF) Neural Progenitor Cell Proliferation Assay (NPC1) (AID 2284332).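 Also: rising LDH signal means more cytotoxicity.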 A digest of the protocol:
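Cytotoxicity by LDH membrane-integrity assay on medium supernatants, fluorescence via resazurin reduction, after 3-day single exposure of primary hNPC spheres at 37C, pH 7.2-7.6 with growth factors. Fitted upward against baseline.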

Assay [6] in a line: CCTE_Mundy_HCI_iCellGluta_NOG_NeuriteCount: CCTE's Neurite Outgrowth Assay in iCellGluta cells for Neurite Count, Mundy Lab (AID 2284342).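 Also: chemical exposure about 48 hours starting 2 hours after plating.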
Assay [7] can be described thus: CCTE_Mundy_HCI_iCellGluta_NOG_NeuronCount: CCTE's Neurite Outgrowth Assay in iCellGluta cells for Neuron Count, Mundy Lab (AID 2284340).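 Also: cells fixed about 48 h after compound addition.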 The gist of the method:
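Neuron count read by automated high-content imaging of Hoechst 33342 and betaIII-tubulin/Alexa Fluor-488 labelling in human iPSC glutamatergic neurons. Activity fitted relative to DMSO.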

Assay [8] can be described thus: CCTE_Deisenroth_H295R-HTRF_384WELL_ESTRADIOL: CCTE's H295R-HTRF Assay Evaluation of Estradiol Concentration, Deisenroth Lab (AID 2284361; active = hit-call score of the fitted dose curve at least 0.9, where 1 is the maximum; inactive = score below 0.9). The note with it: actives raise or lower the signal. A digest of the protocol: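 Estradiol secreted into medium by H295R adrenocortical cells, quantified by HTRF after 48 h dosing over a nine-point 0.001 - 100 uM final range; gain or loss versus DMSO. Parallel ATP-luminescence viability readout; n=5 experiments.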
In general terms: Time-resolved FRET reads energy transfer from a long-lived donor to a nearby acceptor.

The nature of assay [9]: CCTE_Deisenroth_H295R-HTRF_384WELL_TESTOSTERONE: CCTE's H295R-HTRF Assay Evaluation of Testosterone Concentration, Deisenroth Lab (AID 2284373; active = hit-call score of the fitted dose curve at least 0.9, where 1 is the maximum; inactive = score below 0.9). The note with it: actives raise or lower the signal. A digest of the protocol:
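Secreted testosterone was quantified by HTRF immunoassay of medium from human adrenocortical H295R cells after 48 h chemical exposure at 0.001–100 uM final. Gain or loss was fitted against DMSO. ATP-based viability was read on matched wells, five experimental replicates.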

Assay [10] is described as follows: CCTE_Deisenroth_H295R-HTRF_384WELL_CTOX: Cytotoxicity Assessment in CCTE's H295R-HTRF Assay, Deisenroth Lab (AID 2284380). The gist of the method:
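Luminescent ATP viability readout (CellTiter-Glo 2.0), multiplexed on plates used for hormone sampling, after 48 h chemical exposure. Human H295R cells; final concentrations 0.001–100 uM in nine steps, technical triplicates, five experiments; DMSO baseline.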

Results filed as inconclusive are left out. More than one record can exist for a structure, and the calls need not agree. Active and inactive are the calls of the source. The calls were made as follows, unless noted: active = hit-call score of the fitted dose curve at least 0.9, where 1 is the maximum; inconclusive = response in the unintended direction; inactive = score below 0.9.

Take `ClC1C(Cl)C(Cl)C(Cl)C(Cl)C1Cl` (centres undefined): the result in assay [1], in [2] and in [3] was inactive.
For `Oc1ccc(Cl)cc1Cc1ccccc1`, the AC50 in [4] is 1.07 µM (active).
For `O=C(O)COc1ccc(Cl)cc1Cl`, the result in assay [5] and in assay [6] was inactive.
As to `CC1(C)C(C=C(Cl)Cl)C1C(=O)OC(C#N)c1ccc(F)c(Oc2ccccc2)c1` (centres undefined), the compound was called inactive in [5], in assay [7] and in assay [6]. Further, the AC50 is 49.9 µM (active) in assay [7] and 22.3 µM (active) in assay [6].
On to `CNC(=O)CSP(=S)(OC)OC`, for which the compound was classed as inactive in [5], in [7], in assay [6], in [8], in assay [9] and in assay [10].
Take `CCC(C)(NC(=O)c1cc(Cl)c(C)c(Cl)c1)C(=O)CCl` (centres undefined): the compound was classed as inactive in [1] and in assay [2].
Consider `CCOCN(C(=O)CCl)c1c(C)cccc1CC`, for which the outcome in assay [3] was inactive.
Consider `COP(=S)(OC)Oc1ccc(SC)c(C)c1`, for which, in [4], the AC50 was 12 µM (active).
As to `CC1(c2ccc(Oc3ccccc3)cc2)OC(=O)N(Nc2ccccc2)C1=O` (centres undefined), the result in assay [1], in assay [5] and in assay [6] was inactive. Moreover, the AC50 is 9.91 µM (active) in assay [2] and 50 µM (active) in assay [7].
Turning to `O=C(O)CCCOc1ccc(Cl)cc1Cl`, the AC50 in [4] was 20.7 µM (active).
For `CCCN(CCOc1c(Cl)cc(Cl)cc1Cl)C(=O)n1ccnc1`, the result in [1], in assay [2] and in [10] was inactive. The AC50 in [8] is 0.00173 µM (active); in assay [9] it was 0.322 µM (active).
Consider `O=S1OCC2C(CO1)C1(Cl)C(Cl)=C(Cl)C2(Cl)C1(Cl)Cl` (centres undefined), for which the compound was called inactive in assay [1], in [2], in assay [3] and in assay [5]. In addition, the AC50 was 13.8 µM (active) in assay [7] and 23 µM (active) in [6].
As for `CC(C)OC(=O)Nc1cccc(Cl)c1`, the AC50 in assay [4] was 34.7 µM (active).
Consider `C[C@H]1[C@H](c2ccc(Cl)cc2)SC(=O)N1C(=O)NC1CCCCC1`, for which, in assay [4], the AC50 is 2.63 µM (active).
Turning to `CCC(C)Nc1c([N+](=O)[O-])cc(C(C)(C)C)cc1[N+](=O)[O-]` (centres undefined), the compound was classed as inactive in assay [1] and in assay [2]. Besides, the AC50 in assay [4] is 22.3 µM (active).
As to `CC[C@H](C)[C@H]1O[C@]2(C=C[C@@H]1C)C[C@@H]1C[C@@H](C/C=C(\C)[C@@H](O[C@H]3C[C@H](OC)[C@@H](O[C@H]4C[C@H](OC)[C@@H](O)[C@H](C)O4)[C@H](C)O3)[C@@H](C)/C=C/C=C3\CO[C@@H]4[C@H](O)C(C)=C[C@@H](C(=O)O1)[C@]34O)O2` (tested in a mixture with another compound), in assay [5], the call was inactive. Moreover, the AC50 in assay [7] is 3.77 µM (active); in [6], 3.36 µM (active).
On to `O=C(NC(=O)c1c(F)cccc1F)Nc1ccc(OC(F)(F)C(F)OC(F)(F)F)c(Cl)c1` (centres undefined), for which the AC50 in assay [4] is 25 µM (active).
Turning to `CCC(C)(C)C(=O)OC1=C(c2ccc(Cl)cc2Cl)C(=O)OC12CCCCC2`, the compound was called inactive in assay [5], in assay [7] and in assay [6].
For `CC(C)(C)C(O)/C(=C\c1ccc(Cl)cc1Cl)n1cncn1` (centres undefined), the AC50 in [4] is 30.8 µM (active).
For the compound `O=C1c2ccccc2C(=O)N1SC(Cl)(Cl)Cl`, the outcome in assay [1] and in assay [2] was inactive.
Turning to `CN1CSC(=S)N(C)C1`, in assay [3], the outcome was inactive.

What is called AC50 is the midpoint of the concentration-response curve, whichever way the signal moves.
